From PubChem BioAssay (NCI) come the findings set out here.

Experiment in all cases: NCI-60 one-dose screen, 48 h (100 = growth as untreated, 0 = no growth, -100 = all killed)
For one experiment, the system named is DU-145 prostate. Particulars: 10 µM unless noted.
The next experiment deals with K-562 leukemia. The note with it: 10 µM unless noted.
In another experiment the test system is MALME-3M melanoma. Particulars: 10 µM unless noted.
The test system of another experiment is MDA-MB-231 breast. Particulars: 10 µM unless noted.
The subject of the next experiment is RXF 393 renal. Particulars: 10 µM unless noted.
For a further experiment, the system named is SF-268 CNS. The note with it: 10 µM unless noted.
For a further experiment, the system named is SF-295 CNS. Particulars: 10 µM unless noted.
For another experiment, the system named is SF-539 CNS. Particulars: 10 µM unless noted.
The test system of a further experiment is UACC-257 melanoma. The note with it: 10 µM unless noted.
A further experiment relates to M14 melanoma. Particulars: 10 µM unless noted.
The next experiment concerns HCT-15 colon. Particulars: 10 µM unless noted.
For another experiment, the system named is SNB-75 CNS. The note with it: 10 µM unless noted.
In the next experiment the test system is SNB-19 CNS. Particulars: 10 µM unless noted.
In the next experiment the test system is U251 CNS. The note with it: 10 µM unless noted.
For a further experiment, the system named is PC-3 prostate. Particulars: 10 µM unless noted.
The next experiment relates to SK-MEL-5 melanoma. Particulars: 10 µM unless noted.
The next experiment deals with UACC-62 melanoma. Particulars: 10 µM unless noted.
The next experiment deals with SK-MEL-28 melanoma. The note with it: 10 µM unless noted.
The subject of another experiment is HT29 colon. Particulars: 10 µM unless noted.
The test system of a further experiment is LOX IMVI melanoma. The note with it: 10 µM.

The panel holds about 83,000 compounds, 20% with a hit somewhere; the sample as a whole holds those more often.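 In brief: 96-well plates, 48 h treatment, single concentration, percent growth endpoint.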 Unmarked numbers belong to inactive results. Calls of active or inactive are those of the source. The calls were made as follows: active = growth percent below 10; inactive = the rest.

Regarding `C=C1CCC2C3(C)COC(c4cc(F)cc(F)c4)OC3CCC2(C)C1CC(O)C1=CCOC1=O` (configuration not stated), the growth with DU-145 prostate is 72.9%; in the experiment on K-562 leukemia, 24.6%; with MALME-3M melanoma, 88.6%; with MDA-MB-231 breast, 63.2%; with RXF 393 renal, 56.4%; in the experiment with SF-268 CNS, 97.3%. Further, the growth with SF-295 CNS was 77.9%; with SF-539 CNS, 79.6%; in the experiment with UACC-257 melanoma it was 73.7%; in the experiment on M14 melanoma, 58.7%; in the experiment with HCT-15 colon it was 7.8% (active); in the experiment with SNB-75 CNS, 38.1%. Besides, the growth in the experiment on SNB-19 CNS was 88.6%; in the experiment with U251 CNS, 69.1%; in the experiment with PC-3 prostate, 25.8%; in the experiment with SK-MEL-5 melanoma it was 77.8%; in the experiment on UACC-62 melanoma, 68.8%; with SK-MEL-28 melanoma, 46.7%.
For `O=C(COc1ccc(NC(=O)Nc2ccc(Cl)cc2)cc1)N/N=C/c1ccccc1`, the growth in the experiment on DU-145 prostate is -23.9% (active); with K-562 leukemia, -15.2% (active); in the experiment with MALME-3M melanoma, -90.8% (active); in the experiment on MDA-MB-231 breast, -87.9% (active); in the experiment on RXF 393 renal it was -85.2% (active); with SF-268 CNS, -55.2% (active). For the same compound, the growth in the experiment with SF-295 CNS was -96.6% (active); with SF-539 CNS, -95.3% (active); with UACC-257 melanoma, -36.6% (active); in the experiment with M14 melanoma, -66.1% (active); in the experiment with HCT-15 colon, -80.3% (active); in the experiment on HT29 colon, -87.4% (active). Further, the growth with U251 CNS was -86.2% (active); in the experiment with PC-3 prostate it was -72.9% (active); in the experiment on SK-MEL-5 melanoma, -94% (active); with UACC-62 melanoma, -87.5% (active); with LOX IMVI melanoma it was -97.5% (active); in the experiment on SK-MEL-28 melanoma it was -84.9% (active).
Take `Cc1ccc(/C=C/c2n(Cc3ccc4ccccc4c3)c3ccccc3[n+]2Cc2ccc3ccccc3c2)cc1`: the growth in the experiment with DU-145 prostate is -90.1% (active); in the experiment with K-562 leukemia, -25.6% (active); in the experiment with MALME-3M melanoma, -90.2% (active); with MDA-MB-231 breast, -47.3% (active); in the experiment with SF-268 CNS, -65.1% (active); in the experiment with SF-295 CNS it was -98.5% (active). Also, the growth is -96.5% (active) with SF-539 CNS; -71.5% (active) in the experiment with UACC-257 melanoma; -74.1% (active) in the experiment with M14 melanoma; -86.2% (active) in the experiment with HCT-15 colon; -50.4% (active) in the experiment with HT29 colon; -88.3% (active) in the experiment on SNB-75 CNS. In addition, the growth was -58.5% (active) in the experiment with SNB-19 CNS; -42.1% (active) in the experiment on U251 CNS; -88.3% (active) in the experiment with PC-3 prostate; -100% (active) in the experiment on SK-MEL-5 melanoma; -63.6% (active) with UACC-62 melanoma; -87.9% (active) in the experiment with LOX IMVI melanoma. The growth in the experiment on SK-MEL-28 melanoma was -92.3% (active).
On to `CCN(CC)c1ccc(/C=N/Nc2nc(-c3ccc(Br)cc3)cs2)c(O)c1`, for which the growth is 91.7% with DU-145 prostate; 4.62% (active) in the experiment on K-562 leukemia; 53.4% in the experiment on MALME-3M melanoma; 95.9% in the experiment on MDA-MB-231 breast; 64.9% with RXF 393 renal; 99.7% with SF-268 CNS. Moreover, the growth was 91.5% with SF-295 CNS; 52.3% in the experiment with SF-539 CNS; 91.7% with UACC-257 melanoma; 54.5% in the experiment with M14 melanoma; 11.5% with HCT-15 colon; 107% in the experiment on SNB-19 CNS. Further, the growth is 81.7% in the experiment on U251 CNS; 85.2% in the experiment on PC-3 prostate; 77.2% in the experiment on SK-MEL-5 melanoma; 77.4% in the experiment on UACC-62 melanoma; -57.5% (active) in the experiment with LOX IMVI melanoma; 86.2% in the experiment with SK-MEL-28 melanoma.
As to `O=C(O)c1ccc(-c2ccc(/C=N/NC(=O)c3[nH]c4ccc(Br)cc4c3-c3ccccc3)o2)cc1`, the growth in the experiment with DU-145 prostate is 38.8%; in the experiment on K-562 leukemia it was 7.51% (active); with MALME-3M melanoma it was 34.6%; in the experiment with RXF 393 renal, -1.82% (active); in the experiment with SF-268 CNS it was 10.5%; in the experiment with SF-295 CNS it was 6.58% (active). Also, the growth in the experiment on SF-539 CNS was -36.9% (active); with UACC-257 melanoma, 45.5%; in the experiment with M14 melanoma it was 0.786% (active); in the experiment on HCT-15 colon it was 7.24% (active); in the experiment on HT29 colon, 34.5%; in the experiment on SNB-75 CNS, -8.96% (active). In addition, the growth with SNB-19 CNS was 13%; in the experiment on U251 CNS it was 1.17% (active); with PC-3 prostate, 20.8%; in the experiment on SK-MEL-5 melanoma, -9.61% (active); in the experiment on UACC-62 melanoma, 18%; in the experiment on SK-MEL-28 melanoma, 31.1%.
As for `CSc1ccc(C(=O)Nc2ccc3nn(/C(C#N)=C/c4ccccn4)nc3c2)cc1`, the growth in the experiment on DU-145 prostate was -97% (active); in the experiment on K-562 leukemia it was -1.86% (active); in the experiment with MALME-3M melanoma, -82.1% (active); in the experiment with RXF 393 renal, -94.6% (active); in the experiment with SF-268 CNS, -26.3% (active); with SF-295 CNS, -49% (active). The growth was -88.3% (active) in the experiment on SF-539 CNS; -67.6% (active) with UACC-257 melanoma; -76.8% (active) with M14 melanoma; -70.1% (active) in the experiment on HCT-15 colon; -88.6% (active) in the experiment on HT29 colon; 33.1% with SNB-75 CNS. The growth in the experiment on SNB-19 CNS is -70.9% (active); in the experiment on U251 CNS it was -84.1% (active); in the experiment on PC-3 prostate, -28% (active); in the experiment on SK-MEL-5 melanoma it was -54.9% (active); in the experiment with UACC-62 melanoma, -91.2% (active).
As for `CCOC(=O)C1=C(N)N(c2ccccc2)C2=C(C(=O)CC(C)(C)C2)C1c1cccc(Cl)c1Cl` (configuration not stated), the growth is 81% in the experiment with DU-145 prostate; 59.5% in the experiment with K-562 leukemia; 77.6% in the experiment with MALME-3M melanoma; 53.4% in the experiment with RXF 393 renal; 66% in the experiment with SF-268 CNS; 53.5% in the experiment on SF-295 CNS. The growth in the experiment with SF-539 CNS is 32.6%; with UACC-257 melanoma it was 85.4%; in the experiment on M14 melanoma it was 81%; in the experiment on HCT-15 colon, 65.8%; in the experiment on HT29 colon, 72.7%; with SNB-75 CNS, 56.8%. Further, the growth in the experiment with SNB-19 CNS is 41.7%; in the experiment on U251 CNS, 55.2%; in the experiment on PC-3 prostate, 35.3%; in the experiment with SK-MEL-5 melanoma, 77.6%; in the experiment on UACC-62 melanoma it was 55.6%; with SK-MEL-28 melanoma it was 91%.
As for `CC(C)(C)OC(=O)/C=C/c1cccc2c1C(=O)NC(C)(c1cc3cc(Cl)ccc3oc1=O)N2` (configuration not stated), the growth in the experiment on DU-145 prostate was 61.1%; in the experiment on K-562 leukemia it was 17.1%; with MALME-3M melanoma, 51.2%; in the experiment on MDA-MB-231 breast, 67.1%; with RXF 393 renal it was 10.2%; in the experiment with SF-268 CNS it was 51.4%. The growth was 24.9% in the experiment on SF-295 CNS; 66.7% in the experiment with SF-539 CNS; 41.7% in the experiment with UACC-257 melanoma; 49.3% in the experiment with M14 melanoma; 40.3% in the experiment on HCT-15 colon; 42.1% with SNB-19 CNS. For the same compound, the growth in the experiment with U251 CNS was 42.4%; with PC-3 prostate, 12.5%; with SK-MEL-5 melanoma, 28.4%; in the experiment on UACC-62 melanoma, 36%; with LOX IMVI melanoma, 41.1%; in the experiment on SK-MEL-28 melanoma it was 53.7%.
As for `C=C1CCC2C3(C)COC(c4cccs4)OC3CCC2(C)C1CC(Sc1ccccc1)C1=CCOC1=O` (configuration not stated), the growth was 94.4% with DU-145 prostate; 40.7% in the experiment with K-562 leukemia; 103% with MALME-3M melanoma; 89.3% in the experiment with MDA-MB-231 breast; 107% in the experiment on RXF 393 renal; 96.6% in the experiment with SF-268 CNS. The growth in the experiment on SF-295 CNS is 92.5%; with SF-539 CNS it was 95%; in the experiment with UACC-257 melanoma, 95.6%; in the experiment with M14 melanoma, 83.3%; in the experiment on HCT-15 colon, 44.3%; in the experiment with SNB-19 CNS, 95.4%. The growth in the experiment with U251 CNS is 69.1%; in the experiment with PC-3 prostate, 53.5%; with SK-MEL-5 melanoma it was 89.2%; in the experiment on UACC-62 melanoma it was 71.7%; in the experiment on LOX IMVI melanoma it was -77.9% (active); in the experiment on SK-MEL-28 melanoma, 99.4%.
